Drawing on PubChem BioAssay AID778 (Sanford-Burnham Center for Chemical Genomics, 2007), this text covers inhibition for 63 compounds.

The structures appear in SMILES notation. In all, about 96,000 compounds went through this assay and about 20,000 (21%) were called active.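 How the source made its calls: active means CYP2C19 inhibition above a set limit at 5 µM in the primary screen (cut at about 50% in these data); inactive means the rest.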 The list is a sample of the results.

Broadly, the inhibition is the relative decrease from the control value, in per cent.

Sequence of Cytochrome P450 2C19 (Homo sapiens) (P33261 whole entry, looked up): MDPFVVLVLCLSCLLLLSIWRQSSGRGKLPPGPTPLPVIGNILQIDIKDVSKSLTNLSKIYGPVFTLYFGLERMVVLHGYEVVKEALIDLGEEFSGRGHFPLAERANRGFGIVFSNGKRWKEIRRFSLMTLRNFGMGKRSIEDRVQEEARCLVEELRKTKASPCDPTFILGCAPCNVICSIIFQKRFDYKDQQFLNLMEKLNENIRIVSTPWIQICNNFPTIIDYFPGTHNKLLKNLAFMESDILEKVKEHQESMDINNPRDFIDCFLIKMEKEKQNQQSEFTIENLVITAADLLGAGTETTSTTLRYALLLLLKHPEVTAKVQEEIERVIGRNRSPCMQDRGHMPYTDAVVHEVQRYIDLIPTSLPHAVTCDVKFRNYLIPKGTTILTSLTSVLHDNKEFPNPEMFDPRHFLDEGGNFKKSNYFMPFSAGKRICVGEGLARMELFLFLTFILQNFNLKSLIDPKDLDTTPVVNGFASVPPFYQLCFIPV

This assay concerns the target Cytochrome P450 2C19 (Homo sapiens) (UniProt P33261). The assay is described as follows: blockers of cytochrome P450 2C19 activity – biochemical, luminescence, ADME assay, primary screen (AID 778).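 Further: plate controls were negative control wells for no effect and 2.5 mM tranylcypromine positive control for full effect.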 Conditions: CYP2C19 Supersomes, luciferin-H EGE luminescence, 30 min; at 5 µM; active compounds read high.
Take `Cc1ccc(-n2c(=O)c(C#N)cc3c(=O)n4ccccc4nc32)cc1C`: the inhibition was 6.5% (inactive). For the compound `COC(=O)c1cc(NC(=O)CC2C(=O)NCCN2C(=O)c2ccc(F)cc2)cc(C(=O)OC)c1` (stereo not drawn), the inhibition was 8.6% (inactive). Then `C=CCOc1ccc(C2/C(=C(\O)c3c(C)[nH]c(C(=O)OC)c3C)C(=O)C(=O)N2CCN(C)C)cc1` (stereo not drawn), with 2.1% (inactive). For `Cc1n[nH]c(=S)n1/N=C/c1ccc(Br)o1`, the inhibition is -3.6% (inactive).

As for `CC1(C)CC(=O)C=C(NCc2ccncc2)C1`, the inhibition is 31.5% (inactive). The result for `CN1OC(COC(=O)c2ccc(Cl)cc2)CC1c1ccccc1` (stereo not drawn) reads 74.5% (active); that for `COC(=O)c1cc(NC(=O)C2C3C=CC(C3)C2C(=O)O)cc(C(=O)OC)c1` (stereo not drawn), 2.5% (inactive). On to `O=C1N=C(N2CCCC2)S/C1=C\c1cccc(Br)c1`, for which the inhibition was 58.2% (active).

On to `CC(=O)c1ccc(Oc2cc(C)nc(-n3nc(C)cc3C)n2)cc1`, for which the inhibition is -5.5% (inactive).

On to `O=C(NCc1ccco1)c1nc2ncccn2n1`, for which the inhibition was -0.7% (inactive).

With `CCSc1nnc(NC(=O)c2ccc(C)cc2)s1`, the inhibition is 25.5% (inactive). Then `CC(=O)Oc1ccc(C(C)=O)c2c1OCCO2`, with 12.1% (inactive); and `CC(=O)Nc1ccc(S(=O)(=O)Nc2ccc(N3CCOCC3)c(F)c2)cc1`, with 93.5% (active). As for `COc1ccc(N2C(=O)C3CCCN3C2c2cccs2)cc1` (stereo not drawn), the inhibition is 29.5% (inactive). Then `COC(=O)c1cc(C(=O)CSc2nc(C)cc(C)n2)ccc1O`, with 23.3% (inactive); and `COc1cc2c(cc1OC)C(C(=O)NCc1ccco1)C1c3ccccc3CCN1C2=O` (stereo not drawn), with 10.7% (inactive).

For `CCC(C)(NC(=O)c1ccccn1)C(=O)NC1CCCCC1` (stereo not drawn), the inhibition is 17.6% (inactive). Then `CCOC(=O)c1cnc(-n2nc(C)cc2C)nc1-n1nc(C)cc1C`, with 5.2% (inactive). Then `CNC(=O)c1csc(-c2ccccc2)n1`, with 23.7% (inactive).

As to `Cc1ccc(SCc2cc(=O)[nH]c(N3CCCCC3)n2)cc1`, the inhibition was 30.5% (inactive). Then `CCCCOc1ccc(NC(=O)CSCC(=O)OCC)cc1`, with 14.3% (inactive). In the case of `Cc1cc(C(=O)NCCCc2ccccc2)no1`, the inhibition is 10.8% (inactive). Then `COc1ccc(CC(=O)Nc2ccc3c(c2)CCC3)cc1S(=O)(=O)N1CCOCC1`, with 54.5% (active); and `Cc1ccc(-c2nn(-c3ccccc3)cc2CN(Cc2ccccc2)C(=O)CCC(=O)O)o1`, with 23.4% (inactive); and `COc1ccc(C(=O)NN(C)c2nc(-c3ccccc3)cc(C)c2S(C)(=O)=O)cc1`, with 10.6% (inactive).

Turning to `C=CCOc1ccc(Cl)cc1CNCCCN1CCOCC1`, the inhibition was 5.8% (inactive). Take `Nc1cc(OC(=O)c2ccccc2Br)nn1S(=O)(=O)c1ccccc1`: the inhibition is 12.4% (inactive). Then `CC1CCC(N2CC(=O)N(Cc3ccc4c(c3)OCO4)C(c3ccc(F)cc3)C2=O)CC1` (stereo not drawn), with 20.3% (inactive); and `Cc1cc(Nc2ccccc2)nc(N)n1`, with -8.2% (inactive).

On to `CC(Sc1nnc(Cc2ccc([N+](=O)[O-])cc2)o1)C(N)=O` (stereo not drawn), for which the inhibition is 16.6% (inactive). `Cc1cc(=O)cc(C)[nH]1`: the inhibition is 4.5% (inactive). For the compound `CC1CCN(c2nc3c(c(=O)[nH]c(=O)n3C)n2CCCc2ccccc2)CC1`, the inhibition is 18.4% (inactive). Then `CCCCNC(=O)C(=O)c1ccccc1NC(C)=O`, with 13% (inactive). Then `Cc1nc(SCC(=O)N2CCc3ccccc3C2)c2c(C)c(C)sc2n1`, with 20% (inactive); and `COc1cccc(C(=O)NNC(=O)c2ccccc2Br)c1`, with 8.8% (inactive); and `O=C(NCCCCCCCCCNC(=O)C(F)(F)F)C(F)(F)F`, with 13.6% (inactive). The result for `Cn1c(C(=O)N2CCC(C(N)=O)CC2)cc2c(=O)n(C)c3ccccc3c21` reads -10.1% (inactive); that for `CN(C)c1ccnc2sc3c(=O)n(Cc4ccccc4)cnc3c12`, 27.4% (inactive); that for `Cc1ccc(N2C(=O)C(Cc3ccccc3)NC2=S)cc1` (stereo not drawn), 39.4% (inactive). Turning to `Cc1ccc(CNC(=O)C2CCCN2C(=O)NCc2ccccc2)cc1` (stereo not drawn), the inhibition is 0.7% (inactive). Then `COc1ccc(-c2nc(CCNC(=O)c3ccc(Br)o3)cs2)cc1`, with 58.8% (active); and `O=C(CSc1nc2ccccc2o1)N1c2ccccc2Sc2ccc(Cl)cc21`, with 36.4% (inactive). Then `O=C(Nc1ccon1)c1cccc(Cl)c1`, with 14.4% (inactive); and `COC(=O)Nc1sc2nc(C)cc(C)c2c1-n1cccc1`, with 19.5% (inactive); and `CCn1c(COc2ccccc2)nnc1SCC(=O)Nc1ccc2c(c1)OCCO2`, with 18.3% (inactive). Then `CCOC(=O)C1CCN(C(=O)c2oc3ccc(S(=O)(=O)N4CCCCCC4)cc3c2C)CC1`, with 40.4% (inactive). For the compound `CNC(=O)CN1C(=O)c2ccccc2S1(=O)=O`, the inhibition is -9.3% (inactive). Then `COCCN1C(=O)c2oc3c(C)cc(C)cc3c(=O)c2C1c1cccc(O)c1` (stereo not drawn), with 70.6% (active); and `COc1ccc(C)cc1S(=O)(=O)NCCc1ccccc1`, with 54.1% (active); and `CCC(=O)c1c[nH]c(C(=O)NCC2CCCO2)c1` (stereo not drawn), with -4.8% (inactive). Then `COc1ccc(OC)c(C(=O)c2ccc(C(=O)O)cc2)c1`, with -2.7% (inactive); and `Clc1ccccc1CSc1nnc(-c2ccco2)c(-c2ccco2)n1`, with 31.1% (inactive); and `COc1ccccc1CNC(=O)C1CCN(c2nc3ccccc3o2)CC1`, with 3.5% (inactive). Regarding `Cc1ccc(-c2noc(CSc3nnnn3-c3ccccc3)n2)cc1`, the inhibition is 73.4% (active). For the compound `CCN(c1ccc2c(c1)OCO2)S(=O)(=O)c1cc(Br)cc2c1N(C(=O)C1CC1)CC2`, the inhibition is 51.5% (active). The result for `O=C1c2ccccc2C(=O)N1Cc1cc(-c2ccccc2Cl)no1` reads 37.2% (inactive); that for `CN(C)CC(O)COc1ccc(C(C)(C)c2ccc(OCC(O)CN(C)C)cc2)cc1` (stereo not drawn), -7.2% (inactive); that for `COn1c(=O)c(=O)n(OC)c2ccccc21`, -6.8% (inactive). On to `O=C(NCC1CCCO1)/C(=C\c1ccco1)NC(=O)c1ccccc1` (stereo not drawn), for which the inhibition was -11.9% (inactive). `CCN(CC)C(=O)CSc1nnc(-c2cccc(OC)c2)o1`: the inhibition was 26.3% (inactive). For the compound `c1ccc2[nH]c(-c3nc4ccccc4[nH]3)nc2c1`, the inhibition is 53.1% (active). Then `COc1ccc(C(CNC(=O)c2cccnc2SC)N2CCOCC2)cc1` (stereo not drawn), with 11.3% (inactive).

For `COc1ccc(C(=S)Nc2ccccc2)cc1`, the inhibition is 65.2% (active).
